Shown are actives, neighbours in structure and some others; about 2.5% of the full set was active somewhere.
MEKK2 mut-MEK5: MEK5 binding signal on mutant MEKK2 PB1, primary screen, biochemical, multiplex bead flow cytometry, Alexa488-MEK5 | Alexa488-MEK5 binding to MEKK2 mutant | percent response, % at 10 µM | 290,000 tested, 0.35% active; in the data active means percent response above about 24%, passing the limit was not always enough
MEKK2 WT-MEK5: modulators of MEK5 binding to wildtype MEKK2, primary screen, biochemical, multiplex bead flow cytometry, Alexa488-MEK5 | 290,000 tested, 1.1% active | Alexa488-MEK5 binding to MEKK2 WT; actives lie on both sides | AID 1531, 2009 | binding response (% of control), % at 10 µM | Mitogen-activated protein kinase kinase kinase 2 (Homo sapiens), Q9Y2U5; in the data active means binding response below about 67% or above about 130%
GRK2 inh: compounds blocking aptamer binding on GRK2 – biochemical, human GRK2, bead flow cytometry, HTS, primary screen | Beta-adrenergic receptor kinase 1 (Homo sapiens), P25098 | FAM-aptamer displacement from GRK2 | inhibition of aptamer binding, % at 10 µM | 330,000 tested, 0.59% active | AID 488847, 2010;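 active means inhibition of aptamer binding above 40%, roughly 3 SD of noise, on plates passing a quality check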;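 further: median bead fluorescence of bound FAM aptamer so fluorescent compounds give negative values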
MEKK3 PB1 HTS: modulators of MEKK3-MEK5 PB1 binding, primary screen, biochemical, wildtype MEKK3, multiplex bead flow cytometry, Alexa488-MEK5. Mitogen-activated protein kinase kinase kinase 3 (Homo sapiens), Q99759. bead-based flow cytometry, Alexa488-MEK5 binding to MEKK3; actives lie on both sides; 0 = blocked by unlabeled MEK5, 100 = vehicle. binding response (% of control), % at 10 µM. 290,000 tested, 1.4% active. AID 1529, 2009;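 active means binding response more than 3 SD above or below the average of its plate-row segment, actives on both sides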;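 further: Alexa488 bead fluorescence after subtracting the streptavidin-only scavenger bead signal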
Target sequence (Q99759 whole entry, looked up): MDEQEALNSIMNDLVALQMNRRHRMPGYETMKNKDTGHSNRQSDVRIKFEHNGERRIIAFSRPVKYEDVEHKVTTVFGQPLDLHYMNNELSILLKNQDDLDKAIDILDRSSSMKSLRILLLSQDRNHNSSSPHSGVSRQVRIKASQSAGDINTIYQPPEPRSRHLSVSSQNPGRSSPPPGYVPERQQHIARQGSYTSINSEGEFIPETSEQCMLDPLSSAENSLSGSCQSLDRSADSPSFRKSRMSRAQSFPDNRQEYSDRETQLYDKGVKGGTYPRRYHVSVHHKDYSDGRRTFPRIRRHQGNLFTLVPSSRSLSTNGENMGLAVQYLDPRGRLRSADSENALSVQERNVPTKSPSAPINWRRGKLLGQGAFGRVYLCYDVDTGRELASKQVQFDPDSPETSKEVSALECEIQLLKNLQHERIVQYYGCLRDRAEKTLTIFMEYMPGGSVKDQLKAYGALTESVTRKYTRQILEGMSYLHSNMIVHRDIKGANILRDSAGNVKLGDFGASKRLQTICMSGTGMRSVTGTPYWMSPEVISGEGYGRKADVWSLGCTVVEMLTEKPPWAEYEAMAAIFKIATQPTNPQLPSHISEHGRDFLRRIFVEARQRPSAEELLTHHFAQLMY
MEKK2wt confirm: modulators of MEK5 binding to wildtype MEKK2, confirmation, biochemical, single concentration, multiplex bead flow cytometry; shares compounds with MEKK3 PB1 HTS; Alexa488-MEK5 binding to MEKK2 WT; actives lie on both sides; binding response (% of control), % at 10 µM; 5,900 tested, 2.4% active; AID 1892, 2009; in the data active means binding response below about 16% or above about 210%; inactive means in between
MEKK2mut-MEK5: mutant MEKK2 PB1-MEK5 binding signal retest – biochemical, single concentration, multiplex bead flow cytometry, confirmation; shares compounds with MEKK3 PB1 HTS; Alexa488-MEK5 binding to MEKK2 mutant; percent response, % at 10 µM; 5,900 tested, 2% active; AID 1893, 2009; in the data active means percent response mostly above about 71%, no sharp cut-off; inactive means mostly below about 38%;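 further: higher means compound restores mutant binding toward wildtype level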
MEKK3-MEK5 inh: MEKK3 wild-type PB1 binding to MEK5, inhibitors, confirmation, biochemical, bead multiplex flow cytometry, single concentration, wildtype | AID 1894, 2009 | binding response (% of control), % at 10 µM | 5,900 tested, 1.8% active | shares compounds with MEKK3 PB1 HTS | Alexa488-MEK5 binding to MEKK3; hits give low values;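 active means binding response below 72% of control, or above a set upper limit, though filed actives all read lower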
Large screens that a line does not name were inactive (follow-up assays come after a bar, where shown); ! = repeats disagree; [ ] = dose if it differs, or a comment.

O=C(C[n+]1cc(-c2ccccc2)n2c1CCC2)Nc1nc(-c2ccc(F)cc2)cs1	MEKK2 WT-MEK5 181 | MEKK2wt confirm inactive | MEKK2mut-MEK5 inactive | MEKK3-MEK5 inh inactive
COc1ccccc1NS(=O)(=O)c1cc([N+](=O)[O-])ccc1N/N=C/c1sc(N2CCOCC2)nc1-c1ccccc1	MEKK2 mut-MEK5 205.0 | MEKK2wt confirm inactive | MEKK2mut-MEK5 inactive | MEKK3-MEK5 inh inactive
C/C(=N/NC(=O)c1sc(NS(=O)(=O)c2ccccc2)nc1C)c1ccccc1	none
CCOC(=O)C1CSC2(CCC(c3ccccc3)CC2)N1 (stereo not drawn)	MEKK3 PB1 HTS 146 | MEKK2wt confirm inactive | MEKK2mut-MEK5 inactive | MEKK3-MEK5 inh inactive
CCOC(=O)[C@H]1[C@H]2COc3cc(OC)ccc3[C@@H]2N2C(=O)CN(CC3CCCO3)C(=O)[C@@]12C (stereo partly drawn)	none (no result: MEKK2 mut-MEK5, MEKK2 WT-MEK5, MEKK3 PB1 HTS)
CCC(=O)Nc1cc(C(C)(C)C)ccc1C(C)=O	none
COc1ccc(N2Cc3cccc(C(=O)N4CCN(C(=O)c5ccco5)CC4)c3C2=O)cc1	none
CCN(c1ccc(N=Cc2c(O)n(Cc3ccc(OC)cc3)c(=O)c3ccccc23)cc1)C(C)C	MEKK2 mut-MEK5 175, MEKK3 PB1 HTS 56[inhibitor] (no result: MEKK2 WT-MEK5, GRK2 inh) | MEKK2wt confirm inactive | MEKK2mut-MEK5 inactive | MEKK3-MEK5 inh inactive
c1ccc(-c2cc(-c3ccccc3)on2)cc1	MEKK3 PB1 HTS 130.0 | MEKK2wt confirm inactive | MEKK2mut-MEK5 inactive | MEKK3-MEK5 inh inactive
Cc1cc(C)c2c(N)c(C(=O)Nc3ncc(C)s3)sc2n1	none
O=C1OC(/C(=C\Nc2cc(Cl)ccc2O)[N+](=O)[O-])c2ccccc21 (stereo not drawn)	MEKK3 PB1 HTS 38[inhibitor] | MEKK2wt confirm inactive | MEKK2mut-MEK5 inactive | MEKK3-MEK5 inh inactive
CC(=O)Nc1ccc(S(=O)(=O)NC2(C(F)(F)F)NC(=O)N(CC(C)C)C2=O)cc1 (stereo not drawn)	none
N#CC1=C(N)NC(SCc2ccc(F)cc2)=C(C#N)C12CCCCC2	MEKK3 PB1 HTS 82[inhibitor] | MEKK2wt confirm inactive | MEKK2mut-MEK5 inactive | MEKK3-MEK5 inh inactive
c1cncc(Cc2cc3ccccc3[nH]2)c1	none
CCN(CC)CC(=O)Nc1ccc(-c2nc3cc(NC(=O)CN(CC)CC)ccc3o2)cc1	none
NC1=NN=C(c2ccc3c(c2)OCCO3)CS1	MEKK2 WT-MEK5 1.0[inhibitor], MEKK3 PB1 HTS 1.0[inhibitor] | MEKK2wt confirm inactive | MEKK2mut-MEK5 inactive | MEKK3-MEK5 inh inactive
CCNc1ccc(C(=O)OCC(=O)NCc2ccccc2Cl)cc1[N+](=O)[O-]	MEKK3 PB1 HTS 140.0 | MEKK2wt confirm inactive | MEKK2mut-MEK5 inactive | MEKK3-MEK5 inh inactive
CCCCN1C=C(C(=O)OC)C(c2ccccc2C(F)(F)F)C(C(=O)OC)=C1	none
COc1cccc2cc(C(N)=O)/c(=N/NC(=O)COc3ccc(Cl)cc3)oc12	MEKK3 PB1 HTS 143 | MEKK2wt confirm inactive | MEKK2mut-MEK5 inactive | MEKK3-MEK5 inh inactive
Cc1cc(C)nc(NC(N)=NCCc2c[nH]c3ccccc23)n1	none
CCOC(=O)N1CCN(C(=O)CSc2ccc3nnc(-c4ccncc4)n3n2)CC1	none
Cc1cc(C)c(NC(=O)C2CCCN2CCOC(=O)c2ccccc2)c(C)c1 (stereo not drawn)	MEKK3 PB1 HTS 142 | MEKK2wt confirm inactive | MEKK2mut-MEK5 inactive | MEKK3-MEK5 inh inactive
O=C(N/N=C/c1cccc(O)c1)c1cc(C2CC2)nc2ccccc12	none
O=C(COc1ccccc1-c1ccccc1)NCc1cccc(Cl)c1	MEKK2 WT-MEK5 147 | MEKK2wt confirm inactive | MEKK2mut-MEK5 inactive | MEKK3-MEK5 inh inactive
Cc1ccc2cc(CN(Cc3ccco3)C(=O)NC3CCCCC3)c(=O)[nH]c2c1C	MEKK3 PB1 HTS 64[inhibitor] | MEKK2wt confirm inactive | MEKK2mut-MEK5 inactive | MEKK3-MEK5 inh inactive
C=CC[C@H]1CC(C)=C[C@H](CC=C)N1	MEKK2 mut-MEK5 195, MEKK2 WT-MEK5 203 | MEKK2wt confirm inactive | MEKK2mut-MEK5 inactive | MEKK3-MEK5 inh inactive
Cc1ccc(S(=O)(=O)Nc2ccc(-c3nnc(SCc4ccccc4Cl)o3)cc2)cc1	none
Cc1c(NS(=O)(=O)c2ccc(F)cc2)c(=O)n(-c2ccccc2)n1C	none
CCN(CC)S(=O)(=O)c1ccc(NC(=O)COC(=O)CN2C(=O)c3ccccc3C2=O)cc1	none
Cc1ccc(C)c(N2CCN(C(=O)CCCOc3cc(=O)n(C)c4ccccc34)CC2)c1	none
Cc1cc(Nc2ccccc2)nc(NCc2ccccc2)n1	MEKK2 mut-MEK5 67.0, MEKK2 WT-MEK5 167.0 | MEKK2wt confirm inactive | MEKK2mut-MEK5 inactive | MEKK3-MEK5 inh inactive
COC(=O)c1ccc(/C=N/OCC(=O)NCCc2ccc(OC)c(OC)c2)cc1	none
O=C(COC(=O)c1ccc(Br)o1)NCCNC(=O)COC(=O)c1ccc(Br)o1	none (no result: MEKK2 mut-MEK5, MEKK2 WT-MEK5, MEKK3 PB1 HTS)
COc1ccc(NC(=O)CSCC(=O)N2c3ccccc3CCc3ccccc32)cc1	MEKK3 PB1 HTS 148 | MEKK2wt confirm inactive | MEKK2mut-MEK5 inactive | MEKK3-MEK5 inh inactive
CCCS(=O)(=O)N1CCN(CC2CC3C=CC2C3)CC1 (stereo not drawn)	MEKK2 mut-MEK5 24 | MEKK2wt confirm inactive | MEKK2mut-MEK5 inactive | MEKK3-MEK5 inh inactive
COc1cccc2sc(N(CCCN(C)C)C(=O)c3sc4ccccc4c3Cl)nc12	MEKK2 mut-MEK5 63, MEKK2 WT-MEK5 211 | MEKK2wt confirm inactive | MEKK2mut-MEK5 inactive | MEKK3-MEK5 inh inactive
COc1ccc(Nc2nc(N)nc(CSCCO)n2)cc1	MEKK2 WT-MEK5 135 | MEKK2wt confirm inactive | MEKK2mut-MEK5 inactive | MEKK3-MEK5 inh inactive
CC(=O)Nc1cc(C(=O)N(C)Cc2ccco2)ccc1Sc1ccc(Cl)cc1	MEKK3 PB1 HTS 142.0 | MEKK2wt confirm inactive | MEKK2mut-MEK5 inactive | MEKK3-MEK5 inh inactive
Cc1ccccc1OCC(=O)NCc1ccccc1	none
CC(C)CCN1CCC(Cc2ccccc2)(NC(=O)c2ccccc2)C1=O (stereo not drawn)	none (no result: MEKK2 mut-MEK5, MEKK2 WT-MEK5, MEKK3 PB1 HTS)

Bioassay records: PubChem, NMMLSC
